Assay [1] can be described thus: Quantitative highthroughput screen to assess conditional lethalithy of P12 Ichikawa cells grown in RPMI1640 with untreated serum (RPMI+s) (AID 1963881).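 Note: series mostly up to about 46 µM; 100% = DMSO wells and 0% = empty wells without cells; nearly all actives have a fitted effect of over 35% in size.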 Conditions: Potency: viability. In outline: (§1)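 Each medium arm—HPLM with 10% dialyzed FBS, or RPMI1640 with 5 mM glucose and 10% untreated or dialyzed FBS—was screened against an 11-point, 3-fold compound titration for 48 h at 37 °C, with CellTiter-Glo luminescence as endpoint.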

A short description of assay [2]: Quantitative highthroughput screen to assess conditional lethalithy of SEM cells grown in RPMI1640 with dialyzed fetal bovine serum (RPMI+ds) (AID 1963884).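 Note: series mostly up to about 46 µM; 100% = DMSO control wells and 0% = empty wells without cells; nearly all actives have a fitted effect of over 35% in size.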 In a few lines:
as §1

The nature of assay [3]: Cellular viability qHTS for adrenocortical cancer (ACC) cell line SW-13 (AID 1963989).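 For activity (max response): cells grown in serum-free medium with ITS supplement; % is set by controls: 0 for no effect and ±100 for the full control effect.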 Note: nearly all actives have a fitted effect of over 65% in size. Note: potency is the fitted concentration of half-maximal effect. Conditions: SW-13 ACC cells viability, CellTiter-Glo, 48 h; activity (max response): stronger effect = lower value. In a few lines: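 Here, serum-free SW-13 cultures were dosed up to 46 uM. Following 48 h, ATP-dependent luminescence (CellTiter-Glo) reported viable cells, and logistic modeling produced IC50 values.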
(In qHTS, concentration-response curves come from the screen itself.)

A short description of assay [4]: Quantitative highthroughput screen to assess conditional lethalithy of NOMO1 cells grown in Human Plasma-Like Medium with dialyzed fetal bovine serum (HPLM+ds) (AID 1963878).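 Note: 100% = DMSO wells and 0% = empty wells on each plate; nearly all actives have a fitted effect of over 35% in size.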 In a few lines: as §1
Assay [5] can be described thus: Cellular viability qHTS for adrenocortical cancer (ACC) cell line NCI-H295R (AID 1963990). Note: nearly all actives have a fitted effect of over 60% in size. Note: potency is the fitted concentration of half-maximal effect. In a few lines:
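Viability of NCI-H295R after 48 h of treatment (final up to 46 uM) measured through cellular ATP luminescence.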

Where “and” joins values, the source holds several entries; their conditions need not be identical. Identical values can stand only once. Records with an inconclusive call do not appear. Calls of active or inactive are those of the source. Calls come from the whole dose curve; as a rule, active = well fitted curve in the direction sought with a large enough effect; inconclusive = small, poorly fitted or top-dose-only effect, or another doubt; inactive = no such curve, though single readings can be large; an effect the other way counts as inactive or inconclusive.

`CC(=Cc1csc(C)n1)[C@@H]1C[C@H]2O[C@@H]2CCC[C@H](C)[C@@H](O)[C@@H](C)C(=O)C(C)(C)[C@@H](O)CC(=O)O1`: the Potency entry in assay [1] and in assay [2] was “inactive” each time.

As to `C/C(O)=C(\C#N)C(=O)Nc1cc(Br)ccc1Br`, the activity (max response) in assay [3] is -6.51% (inactive). `C1=C2CCCN[C@H]2[C@@H]2C[C@H]1[C@@H]1CCCCN1C2`: the Potency entry in assay [4] is “inactive”. Consider `Clc1ccc(C(c2ccc(Cl)cc2)C(Cl)(Cl)Cl)cc1`, for which the activity (max response) in assay [3] is 4.08% (inactive). On to `ClCCCN1CCN(c2cccc(Cl)c2)CC1`, for which the activity (max response) in assay [3] is -6.01% (inactive). On to `Cc1c(Cl)c(=O)oc2cc(OP(=O)(OCCCl)OCCCl)ccc12`, for which, in assay [3], the activity (max response) was -15.3% (inactive). The Potency result in assay [5] is “inactive”. For the compound `Nc1ccc([N+](=O)[O-])cc1`, the Potency entry in assay [5] is “inactive”.

As for `CNCC(=O)c1ccc(O)c(O)c1`, in assay [3], the activity (max response) was 2.58% (inactive). In addition, the Potency result in assay [5] is “inactive”. Taken in the same sequence, the figures for `COC(=O)c1cncn1C(C)c1ccccc1` (stereo not given) were -8.99% (inactive) and “inactive”.

Consider `C=C(C)[C@H]1CN[C@H](C(=O)O)[C@H]1CC(=O)O`, for which the activity (max response) in assay [3] was 7.33% (inactive). In assay [5], the Potency entry was “inactive”. Turning to `CC(C)=CCOc1c2occc2cc2ccc(=O)oc12`, the Potency result in assay [5] is “inactive”. Turning to `CCCC(C)C1(CC)C(=O)N=C(S)NC1=O` (stereo not given), the activity (max response) in assay [3] was -0.902% (inactive). In addition, in assay [5], the Potency result was “inactive”. Consider `COP(=S)(OC)SCN1C(=O)c2ccccc2C1=O`, for which the Potency entry in assay [5] is “inactive”.

Turning to `CCC1(CCC(C)C)C(=O)NC(=O)NC1=O`, the activity (max response) in assay [3] is 0.531% (inactive). In addition, in assay [5], the Potency result is “inactive”. For `C[C@]12COC(=O)C[C@@H]1CC[C@@H]1[C@@H]2CC[C@@]2(C)[C@H]1CC[C@]2(C)O`, the activity (max response) in assay [3] was -23.6% (inactive). Further, in assay [5], the Potency entry was “inactive”. `CC(O)(CS(=O)(=O)c1ccc(F)cc1)C(=O)Nc1ccc(C#N)c(C(F)(F)F)c1` (stereo not given): the Potency result in assay [5] was “inactive”. The same measure, in the same setting: for `CC(N[C@H]1C[C@@H]1c1ccccc1)c1ccc2c(c1)OCCO2` (stereo not given in full) the value was “inactive”. For the compound `O=c1c(C2CC(c3ccc(-c4ccc(Br)cc4)cc3)Cc3ccccc32)c(O)sc2ccccc12` (stereo not given), the Potency is 5.8 µM (active) in assay [3] and 7.31 µM (active) in assay [5].

As for `Cc1cccc(Cc2cnc[nH]2)c1C`, the activity (max response) in assay [3] was -10.7% (inactive). For the same compound, the Potency result in assay [5] was “inactive”. With `CNC(C)Cc1ccc2c(c1)OCO2` (stereo not given), the activity (max response) in assay [3] is -2% (inactive). Further, in assay [5], the Potency result was “inactive”. For `CCCCC/C=C\C/C=C\C/C=C\C/C=C\CCCC(=O)NCC(=O)O`, the Potency result in assay [5] is “inactive”.

Regarding `CC(=O)O[C@@]12CO[C@@H]1C[C@H](O)[C@@]1(C)C(=O)[C@H](O)C3=C(C)[C@@H](O)C[C@@](O)([C@@H](OC(=O)c4ccccc4)[C@H]21)C3(C)C`, the Potency result in assay [5] was “inactive”. `O=c1oc2ccccc2c(O)c1C(CC(O)c1ccc(-c2ccc(Br)cc2)cc1)c1ccccc1` (stereo not given): the Potency in assay [5] was 18.4 µM (active). For `CC(=O)N1N=C(c2ccc(N)cc2)c2cc3c(cc2C[C@H]1C)OCO3`, the activity (max response) in assay [3] is -25.9% (inactive). The Potency entry in assay [5] is “inactive”.

Consider `N#CC(O[C@@H]1O[C@H](CO[C@@H]2O[C@H](CO)[C@@H](O)[C@H](O)[C@H]2O)[C@@H](O)[C@H](O)[C@H]1O)c1ccccc1` (stereo not given in full), for which, in assay [5], the Potency result is “inactive”. Take `CCCN(CCC)C(=O)Cc1c(-c2ccc(Cl)cc2)nc2ccc(Cl)cn12`: the Potency entry in assay [5] was “inactive”. For `CC(C)(NC(=O)O[C@@H]1CN2CCC1CC2)c1csc(-c2ccc(F)cc2)n1`, the Potency entry in assay [5] was “inactive”. As to `C=C[C@H]1CN2CCC1C[C@@H]2[C@@H](O)c1ccnc2ccccc12` (stereo not given in full), the activity (max response) in assay [3] was -20.5% (inactive). Further, the Potency entry in assay [5] is “inactive”. In the case of `Nc1ccc([As](=O)(O)O)cc1`, the activity (max response) in assay [3] was 13.3% (inactive). Also, the Potency result in assay [5] is “inactive”.

As for `COc1cc(CC#N)cc(OC)c1OC`, the activity (max response) in assay [3] was 12% (inactive). Also, the Potency result in assay [5] was “inactive”.

`O=C1NCN(c2ccccc2)C12CCN(CCCOc1ccc(F)cc1)CC2`: the Potency entry in assay [5] is “inactive”.

With `CC(C)(C)CC(C)(C)c1ccc(O)cc1`, in assay [5], the Potency was 8.91 µM (active) and 13 µM (active). Turning to `O=C1C(I)=CC(=C(c2cc(I)c(O)c(I)c2)c2ccccc2C(=O)O)C=C1I`, the Potency in assay [5] is 20.6 µM (active). `O=c1[nH]c2ccccc2n1C1CCN(CCCC(c2ccc(F)cc2)c2ccc(F)cc2)CC1`: the Potency in assay [5] was 23.1 µM (active). For the compound `C[C@H]1[C@H](O)[C@@H](C)/C=C/C=C/CC/C=C/C=C/C=C/C=C/[C@H](O[C@@H]2O[C@H](C)[C@@H](O)[C@H](N)[C@@H]2O)C[C@@H]2O[C@](O)(C[C@@H](O)[C@H](O)CC[C@@H](O)C[C@@H](O)C[C@@H](O)CC(=O)O[C@H]1C)C[C@H](O)[C@H]2C(=O)O`, in assay [3], the activity (max response) is -20.1% (inactive). Besides, the Potency entry in assay [5] was “inactive”. For the compound `CN[C@@H]1C[C@H]2O[C@@](C)([C@@H]1OC)n1c3ccccc3c3c4c(c5c6ccccc6n2c5c31)C(=O)NC4`, the Potency in assay [5] is 0.282 µM (active). As for `C[CH2][Hg][S]c1ccccc1C(=O)O`, the Potency is 2.59 µM (active) in assay [3] and 1.64 µM (active) in assay [5]. As for `CC(C)=CCN1CC[C@@]2(C)c3cc(O)ccc3C[C@@H]1[C@@H]2C`, the Potency was 39.8 µM (active) in assay [3] and 31.6 µM (active) in assay [5]. Regarding `COC(=O)[C@]12CCC(C)(C)C[C@H]1[C@H]1C(=O)C=C3[C@@]4(C)C=C(C#N)C(=O)C(C)(C)[C@@H]4CC[C@@]3(C)[C@]1(C)CC2`, the Potency in assay [3] was 6.31 µM (active); in assay [5], 3.98 µM (active). Consider `C=CC[C@]1(O)CC[C@H]2[C@@H]3CCC4=CC(=O)CCC4=C3C=C[C@@]21C`, for which the Potency entry in assay [5] is “inactive”.

As for `CCCC1CCCCN1` (stereo not given), the activity (max response) in assay [3] is 12.1% (inactive). The Potency entry in assay [5] is “inactive”.

In the case of `CCOC(=O)c1cncn1C(C)c1ccccc1` (stereo not given), the activity (max response) in assay [3] was 4.76% (inactive). The Potency entry in assay [5] is “inactive”.

In the case of `CC#C[C@]1(O)CC[C@H]2[C@@H]3C[C@H](C)C4=CC(=O)CC[C@]4(C)[C@H]3CC[C@@]21C`, the Potency in assay [5] was 8.2 µM (active). For the compound `C[C@@H]1CC2=CC(=O)CC[C@@H]2[C@H]2CC[C@@]3(C)[C@@H](CC[C@]3(C)O)[C@@H]21`, the Potency entry in assay [5] was “inactive”.

These data come from PubChem BioAssay (NCATS).
